In the test the target is Catechol O-methyltransferase (Homo sapiens) (UniProt P21964). Description: Confirmatory Screen for Target Class Profiling of Small Molecule Inhibitors of Methyltransferases (AID 1745852). To be noted: MTase-Glo luminescence, SAH detection, recombinant enzyme; measured here: COMT max response; stronger effect = lower value.
Catechol O-methyltransferase (Homo sapiens), sequence (P21964 whole entry, looked up): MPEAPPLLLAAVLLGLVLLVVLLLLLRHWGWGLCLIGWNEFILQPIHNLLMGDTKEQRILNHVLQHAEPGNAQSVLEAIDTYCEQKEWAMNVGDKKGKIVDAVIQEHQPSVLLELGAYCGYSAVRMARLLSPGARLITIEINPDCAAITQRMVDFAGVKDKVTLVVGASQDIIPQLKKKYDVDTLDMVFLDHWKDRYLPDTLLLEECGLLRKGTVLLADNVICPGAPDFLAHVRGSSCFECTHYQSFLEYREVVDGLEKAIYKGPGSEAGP
Regarding `COc1cccc(Nc2cc3c(cn2)CN(Cc2cccnc2)CCN3)c1`, the activity worked out at 1.92%.

Regarding `OCC1(Cc2ccccc2)CCCN(Cc2cn[nH]c2-c2ccc(F)cc2)C1` (stereo unspecified), the activity worked out at 5.88%. As for `COc1ccc(OC)c2c1cc1n2CC(C)(C(=O)NC2CCCCC2)N(Cc2ccccn2)C1=O` (stereo unspecified), the figure is -7.35%. As for `CN(Cc1ccccc1)C1(C(=O)NC2CCC(O)CC2)Cc2ccccc2C1` (stereo unspecified), the activity came to 2.67%. Consider `Cc1ccsc1CCNC(=O)Cn1c(=O)oc2cc(S(=O)(=O)N3CCCC3)ccc21`, for which the activity is -8.14%. Consider `COc1ccc(-c2nc3ccccc3[nH]2)cc1`, for which the activity is -76.2%. As for `CC(C)CCn1c(=O)c2ccccc2n2c(CCC(=O)N3CCN(Cc4ccccc4)CC3)nnc12`, the activity came out at 3.34%.

`Cc1ccc(C(=O)O)c2c1N[C@@H](c1ccc(Cl)cc1)[C@H]1CC=C[C@@H]21`: the activity came to 2.12%.

On to `COC(=O)[C@@H]1Cc2ncn(Cc3ccc(Cl)cc3)c2CN1CCCc1ccccc1`, for which the activity amounted to 0.13%. For the compound `CN1CCCC2(C1)CN(C)c1ccc(C(=O)NCC3CCCCC3)cc12` (stereo unspecified), the activity came out at 1.14%. Take `O=C(NCc1ccccc1)c1ccc2c(=O)nc3c(-c4ccccc4F)n[nH]n3c2c1`: the activity is -13.3%. Next, `CCNc1ncc(CN2CCN(c3ccncc3)CC2)cn1`: 4.09%; `Cn1c(=O)n(C)c2cc(S(=O)(=O)Nc3ccc(-c4nnc(-c5ccccc5)o4)c(Cl)c3)ccc21`: -28.6%. Next, `CC1CCN(CCCNC(=O)CCc2nnc3n(Cc4ccc(F)cc4)c(=O)c4ccccc4n23)CC1`: -10.3%; `Cn1c(=O)n(C)c2cc(S(=O)(=O)N3CCN(C4CCCCC4)CC3)ccc21`: -4.43%; `CCNc1nccc(N2CCC(CC(=O)N3CCN(c4ccccc4F)CC3)CC2)n1`: 6.4%.
